Screening results as filed in PubChem.
Most compounds without a hit are left out; they make up all but 3.5% or so of the library.
MITF inh = inhibitors of human MITF; 0.91% of 650,000 active; O75030; AID 1259374; AlphaScreen MITF homodimerization, bead proximity signal; inhibition, % at 2.6 µM; in the data active = inhibition above about 50%;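 also: 0% = vehicle wells with protein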
Target sequence (O75030 whole entry, looked up): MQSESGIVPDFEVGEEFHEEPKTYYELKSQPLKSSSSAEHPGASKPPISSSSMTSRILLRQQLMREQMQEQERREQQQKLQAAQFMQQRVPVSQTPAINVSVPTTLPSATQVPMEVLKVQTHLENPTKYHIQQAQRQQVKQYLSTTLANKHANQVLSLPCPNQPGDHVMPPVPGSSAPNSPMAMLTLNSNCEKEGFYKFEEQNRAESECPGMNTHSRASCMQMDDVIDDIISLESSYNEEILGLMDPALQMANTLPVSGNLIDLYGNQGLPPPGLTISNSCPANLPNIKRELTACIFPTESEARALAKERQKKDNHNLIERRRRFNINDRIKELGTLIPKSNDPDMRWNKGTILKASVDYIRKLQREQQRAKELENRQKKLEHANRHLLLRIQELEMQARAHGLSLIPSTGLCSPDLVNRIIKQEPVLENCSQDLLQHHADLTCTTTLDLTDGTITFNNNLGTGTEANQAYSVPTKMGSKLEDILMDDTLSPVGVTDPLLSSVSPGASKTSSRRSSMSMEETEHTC
TEAD-YAP inh = TEAD-YAP interaction inhibition; HEK-TIYL cells, TEAD-Gal4/YAP UAS-luciferase luminescence; AID 1259422; inhibition, % at 9.12 µM; 1.4% of 640,000 active; in the data active = inhibition above about 32%;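 also: 0% = median of test compound wells and 100% = reference inhibitor wells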
GPR151 ag = activates the human receptor GPR151; Q8TDV0; PathHunter beta-arrestin GPR151 cells, luminescence; activation, % at 11.2 µM; 1% of 650,000 active; in the data active = activation above about 4.9%;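 also: 0% = median of compound wells and 100% = cells with positive control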
FBW7 activator = activators of human E3 ligase FBW7; 0.13% of 650,000 active; Q969H0; normalized activity (activation), % at 26.1 µM; AlphaScreen FBW7–phospho-cyclin E peptide binding, activator screen; AID 1259310; in the data active = normalized activity above about 1.9%;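 also: purified mutant Fbw7 with reduced substrate affinity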
GPR151 confirm = confirmation of human GPR151 activators; shares compounds with GPR151 ag; GPR151 PathHunter beta-arrestin cells, luminescence, 90 min; % of EA-reagent control over plate median; 6,700 tested, under 10 active; activation, % at 11.2 µM;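 active = mean percent activation across replicates above the confirmation screen cutoff of 4.91%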
GPR119 ag = GPR119 activation, counter-screen for GPR151 activators. GPR119 PathHunter beta-arrestin cells, luminescence, 90 min; 0 = compound-well median, 100 = enzyme-acceptor control. activation, % at 11.2 µM. shares compounds with GPR151 ag. 0.3% of 6,700 active;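 active = mean percent activation in the counterscreen above 29.09%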;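 also: counterscreen on off-target GPR119 to flag nonselective hits from the GPR151 activator screen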
* = called active by the depositor; · = no result given; ! = not active in a repeat.

SMILES | MITF inh | TEAD-YAP inh | GPR151 ag | FBW7 activator | GPR151 confirm | GPR119 ag
Cc1csc2n1c(C(=O)c1ccccc1)c(C)[n+]2-c1ccc(Br)cc1 | 5.7 | 13.9 | -1.0 | 0.1 | · | ·
O=C(/C=C/c1ccco1)N1CCN(c2ccc(-c3ccccn3)nn2)CC1 | 48.9 | -5.1 | -1.1 | -1.5 | · | ·
COc1ccc(CN2CCN(Cc3ccc(OC)c(OC)c3OC)CC2)c(OC)c1 | 41.0 | 2.2 | 11.5* | 0.1 | -0.7 | 8.0
O=C(CCn1nnc2ccccc2c1=O)NCCC1=CCCCC1 | -1.3 | -0.2 | 0.8 | 0.0 | · | ·
Cc1cc(C)cc(OCC(=O)Nc2ccc(Cl)c(Cl)c2)c1 | 11.9 | -3.0 | 0.5 | 0.1 | · | ·
Nc1ccc2nc(N)sc2c1 | 11.9 | 1.9 | -2.3 | 0.1 | · | ·
COc1ccc(/C=C/C(=O)Nc2ccc3[nH]c(=O)[nH]c3c2)cc1 | 11.7 | 0.3 | -0.8 | 0.2 | · | ·
O=[N+]([O-])c1ccc(CN2CCN(Cc3cc(Br)ccc3O)CC2)cc1 | 45.2 | 31.1 | 6.6* | -0.1 | 0.4 | 16.2
COc1ccc(OC)c(-n2c(C)cn3c4c(=O)n(C)c(=O)n(C)c4nc23)c1 | -0.9 | -9.7 | -0.7 | -0.1 | · | ·
CC1CCCC(C)N1C(=O)Cn1c(C(F)(F)F)nc2ccccc21 (stereo not drawn) | 17.2 | 10.5 | 12.3* | 0.2 | 0.8 | 0.3
COc1cccc(CN2CCN(Cc3cc(Cl)c(O)c(OC)c3)CC2CCO)c1 (stereo not drawn) | -12.0 | -16.9 | 6.3* | 0.2 | 1.4 | 5.6
CCN(C(=O)Cc1nc(-c2ccc(OC)cc2)no1)c1ccccc1C | 6.0 | 7.4 | 8.9* | 0.1 | 0.5 | -5.9
CC1(C)[C@H]2CC=C(CN3CCOc4ccc(CN5CCC(O)CC5)cc4C3)[C@@H]1C2 | -7.5 | 0.2 | 1.3 | 0.0 | · | ·
O=C1N[C@H](Cc2ccccc2)C(=O)N2C[C@@H](NCc3cc(F)ccc3F)C[C@@H]12 | 8.6 | 9.8 | -0.3 | -0.1 | · | ·
COc1ccccc1NC(=O)Cn1cc(C#N)c2cc(Br)ccc21 | 4.8 | 2.3 | -1.7 | 0.0 | · | ·
O=C(CSc1ncc(-c2cccc(Br)c2)o1)Nc1ccc(F)cc1F | -3.4 | 5.6 | 9.3* | -0.1 | -3.9 | -11.8
CC(=O)Nc1ccc(C2OC3=C(C(=O)CC(C)(C)C3)C(N)=C2C#N)cc1 (stereo not drawn) | 4.2 | 9.3 | 5.6* | 0.0 | 1.4 | -0.7
COc1ccccc1N=C1SC(CC(=O)Nc2cccc([N+](=O)[O-])c2)C(=O)N1C (stereo not drawn) | -3.5 | -5.7 | 13.6* | 0.1 | -0.5 | -7.3
O=C1N(Cc2ccc(F)cc2F)CCN1c1ccc2c(c1)OCO2 | 11.9 | -52.5 | 9.8* | -0.2 | -0.3 | 9.3
CCOC(=O)c1sc2nc(N)c(C#N)c(-c3ccc(Cl)cc3)c2c1N | -1.5 | 1.6 | 6.6* | -0.1 | 0.3 | -12.3
CCOC(=O)c1c(NC(=O)Cn2cnc3ccccc3c2=O)sc(C(C)=O)c1C | -4.8 | -3.8 | -0.5 | -0.2 | · | ·
COc1ccc([C@H]2C[C@H](C(=O)N3CCC(C)CC3)N(C)S(=O)(=O)N2)cc1 | 5.1 | 0.0 | 1.3 | 0.5 | · | ·
O=S(=O)(c1cc(Br)c(Br)s1)N1CCN(Cc2ccc3c(c2)OCO3)CC1 | -1.5 | 0.9 | -1.8 | 0.1 | · | ·
O=C(CCN1C(=O)C2C3C=CC(CC3)C2C1=O)N1CCN(c2ccc(F)cc2)CC1 (stereo not drawn) | 3.2 | 10.0 | 0.5 | 0.5 | · | ·
OCCCNc1cc(-c2ccccn2)nc(-c2ccccc2)n1 | 17.4 | 22.0 | 2.6 | 0.0 | · | ·
SMILES | MITF inh | TEAD-YAP inh | GPR151 ag | FBW7 activator | GPR151 confirm | GPR119 ag
CCOC(=O)N1CCN(C(=S)Nc2ccc(C)cc2)CC1 | -2.1 | -6.5 | 6.0*! | 0.8 | 1.9 | 11.1
COc1ccc2oc(/C=C/Nc3ccccc3)[n+](CCCS(=O)(=O)O)c2c1 | -24.3 | 9.5 | -1.3 | 0.1 | · | ·
O=C(c1ccccc1)N1CCN(C(=O)c2ccncc2)CC1 | 1.2 | 4.8 | -0.4 | 0.0 | · | ·
COC(=O)C1=C(C)N(c2ccc(C(C)C)cc2)C(=O)/C1=C\c1ccco1 | 11.1 | 28.7 | 6.0* | -0.2 | 0.1 | 12.2
O=C(NCCc1ccc(O)cc1)c1cccc(N2CCC(N3CCOCC3)CC2)n1 | 1.8 | 3.7 | 5.6* | 0.0 | -1.1 | -14.6
CC(=O)N(C)c1nc(-c2ccccc2)ccc1C(=O)NCC1COc2ccccc2O1 (stereo not drawn) | 19.8 | -1.0 | 10.9* | 0.0 | 0.3 | -1.9
Clc1cc(NCCN2CCOCC2)ncn1 | 12.0 | 5.7 | 5.7*! | 0.3 | 0.6 | -4.1
CC12CCC(C(=O)NCCN3CCOCC3)(OC1=O)C2(C)C (stereo not drawn) | 13.2 | -13.1 | 5.9* | 0.3 | -0.1 | -5.3
C=CCn1c(=S)[nH]c2cc(C(=O)NCCCN3CCOCC3)ccc2c1=O | -3.0 | -1.2 | -0.4 | -0.3 | · | ·
NC(=O)CSc1nnc2n(Cc3ccccc3)c3ccccc3n12 | -2.7 | -7.0 | 6.1* | -0.1 | 1.4 | -2.8
CN(CCO)c1ncnc2sccc12 | -1.5 | 5.9 | 6.6* | 0.0 | 0.4 | 4.1
CO[C@H]1C=CO[C@@]2(C)Oc3c(C)c(O)c4c(O)c(c(C=NN5CCN(C)CC5)c(O)c4c3C2=O)NC(=O)C(C)=CC=C[C@H](C)[C@H](O)[C@@H](C)[C@@H](O)[C@@H](C)[C@H](OC(C)=O)[C@@H]1C | -4.2 | · | 6.0*! | -0.2 | 0.0 | -6.3
CN1CCN(c2ccccc2NC(=O)c2ccc([N+](=O)[O-])o2)CC1 | -3.7 | 5.9 | 5.7* | 0.0 | -0.2 | -7.7
CC(C)(C)Cc1nnc(NC(=O)c2ccccc2[N+](=O)[O-])s1 | -4.3 | -0.3 | 13.3* | 0.0 | 0.3 | -5.3
O=C(Nc1cc(Cl)ccc1O)c1nn2c(C(F)(F)F)cc(-c3ccc(Br)cc3)nc2c1Cl | -10.1 | 0.5 | -0.6 | -0.1 | · | ·
COC(=O)c1cc(Br)ccc1NC(=O)c1ccccc1 | 1.8 | -6.6 | -1.9 | -0.1 | · | ·
Cc1cc2c(cc3c(=O)n(CC(=O)N4CCc5ccccc54)ncn32)s1 | -1.4 | 1.6 | 1.0 | 0.5 | · | ·
O=C1CC(c2ccccc2Cl)c2ccc3c(O)cccc3c2N1 (stereo not drawn) | 11.1 | 7.4 | 0.6 | 0.3 | · | ·
COc1ccc(CCN2C(=O)CCC2CCNCc2cccc(C(F)(F)F)c2)cc1 (stereo not drawn) | 8.0 | 8.3 | 12.2* | 0.2 | 0.5 | 8.8
